PubChem BioAssay AID624351 (Southern Research Specialized Biocontainment Screening …, 2012)
The whole screen tested about 2,400 compounds, of which about 1,400 (58%) were called active. So high a share suggests a set chosen from earlier hits. Some of the results follow. Values without a mark were called inactive.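 The calls were made as follows: active = inhibition of 30% or more at any tested dose; inconclusive = primary hits over the limit that were never retested; inactive = the rest.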

Assay: ADP Hunter readout inhibition without MgcRacGAP – biochemical, coupled enzyme counter-screen, artefact control for MgcRacGAP inhibitor project, dose response (AID 624351);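 also: signal is the ADP detection kit reading of free GDP without any GAP enzyme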;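 as to inhibition: 0% = median positive control wells and 100% = median negative control wells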
Details: fluorescence, no MgcRacGAP; series mostly up to 80 µM; inhibition: at the top concentration

SMILES	IC50	inhibition
CCS(=O)(=O)c1nn2c(N)c(/C=C3/C=CC(=O)C(OC)=C3)c(=O)nc2s1	39.6 µM (active)	
CCC1(c2ccccc2)NC(=O)N(CC(=O)Nc2ccc(N3CCCC3)cc2C)C1=O (stereo unspecified)		27.8%
Cc1c(N=C2NC(=O)/C(=C/c3ccc(O)cc3)S2)c(=O)n(-c2ccccc2)n1C	72 µM (active)	
CN(C)c1ccc(/C=C2/NC(=O)NC2=O)cc1	52.8 µM (active)	
C/C(=N\Nc1cccc2cccnc12)c1ccc[nH]1		20.1%
CC(=O)c1c(Nc2ccc3c(c2)OCCO3)oc(C)cc1=O	77.3 µM (active)	
COc1cc(/C=N/NC(=O)c2cc(-c3ccccc3OC(C)C)nc3ccccc23)ccc1O		29.6%
Cc1cc(SCC(=O)c2ccc(O)c(O)c2)nc2ccccc12	58.9 µM (active)	
COc1cc(/C=C2\C(=O)N(CCC#N)N=C2C)ccc1OCC(=O)Nc1ccccc1		-5.99%
Cc1ccc(NC(=O)CN(C)C2CCCCC2)cc1Br		11.6%
COc1cc(/C=C2\Oc3cc(O)ccc3C2=O)ccc1O	33.9 µM (active)	
COc1cc2c(cc1N)-c1ccc(N)cc1C2=O	16.5 µM (active)	
Oc1cc(Br)ccc1C=Nc1ccc(N2CCCCC2)cc1	4.33 µM (active)	
O=S(=O)(O)c1cc(O)c(N=Nc2ccc(O)cc2O)c2ccccc12	30.7 µM (active)	
CC(=O)Nc1cccc2cc(O)ccc12	35.8 µM (active)	
N#CC1=C(S)N(c2ccccc2)C(c2ccc(-c3ccccc3Cl)o2)NC1=O (stereo unspecified)		5.31%
O=S(=O)(c1ccc2ccccc2c1)N1CCN(C2CCN(Cc3ccccc3)CC2)CC1		23.3%
CCOc1cc(NC(=O)c2ccccc2C(=O)O)c(OCC)cc1NC(=O)c1ccccc1F	65.3 µM (active)	
O=[N+]([O-])c1ccccc1Nc1ccc(O)cc1	16.3 µM (active)	
COc1cc(C2C(=O)c3ccccc3C2=O)ccc1O	20.4 µM (active)	
CCOC(=O)c1[nH]c(=S)n(Cc2ccccc2)c1C(=O)OCC	41.9 µM (active)	
COc1cccc2cc(C(=O)Oc3ccc(NC(C)=O)cc3)c(=O)oc12		29.4%

SMILES	IC50	inhibition
CC(C(=O)Nc1ccc2c(c1)OCO2)N1CCN(C)CC1 (stereo unspecified)		26.4%
COc1ccccc1/C=C(/C(=O)OCC(=O)Nc1ccc(N(C)C)cc1)c1ccccc1	66.3 µM (active)	
CCOC(=O)c1c(C)[nH]sc1=S	44.3 µM (active)	
COc1ccc(CN2CCN(Cc3ccc4ccccc4c3)CC2)cc1OC		15%
CCOC(=O)C1=C(C)NC(=O)CC1c1cc2c(cc1[N+](=O)[O-])OCO2 (stereo unspecified)	64.2 µM (active)	
Nc1ccc(Nc2ccccc2)c(Cl)c1	15.9 µM (active)	
CCN(Cc1ccncc1)Cc1ccc(OC)c(OC)c1		3.65%
CCOc1ccc(CN2CCN(S(=O)(=O)c3ccc(NC(C)=O)cc3)CC2)cc1		10.9%
O=C(c1ccc(OCCN2CCCCC2)cc1)c1c(-c2ccc(O)cc2)sc2cc(O)ccc12	31.6 µM (active)	
Cc1cc(NC(=O)CN2CCC(C)CC2)no1		14.8%
COc1ccccc1NC(=O)NNC(=O)c1ccc2ccccc2c1O		8.21%
CC(C)Nc1ccc(Nc2ccnc3cc4ccccc4cc23)cc1	22.4 µM (active)	
COc1ccc(OC(=O)c2cc(S(=O)(=O)N3CCCC3)ccc2Cl)cc1		2.36%
Cc1ccc(Nc2n[nH]c(=S)s2)cc1	50.6 µM (active)	
O=S(=O)(c1ccccc1)N1N=C(c2ccc(O)cc2)CC1c1ccco1 (stereo unspecified)		21.9%
COc1ccc(-n2c(=O)c3c4c(sc3n3c(=S)[nH]nc23)CCCC4)cc1	30.3 µM (active)	
O=C(NC(NC(=S)Nc1ccc(Cl)c(Cl)c1)C(Cl)(Cl)Cl)c1ccco1 (stereo unspecified)		3.1%
COc1cccc(CNCc2ccco2)c1O		14.1%
CN1C=CC=C/C1=C(\C#N)c1nc2ccccc2[nH]1	52.5 µM (active)	
CCN1CCN(CC(=O)Nc2cc(C(F)(F)F)ccc2OCCOC)CC1		28.5%
COc1ccc2nc(/N=C(\N)NC(=O)N3c4ccccc4Sc4ccccc43)nc(C)c2c1		-3.01%
Brc1cccc(OCCN2CCOCC2)c1		17.5%

SMILES	IC50	inhibition
Cc1cc(=O)[nH]c(N/N=C/c2ccc(O)c(O)c2)n1	20.9 µM (active)	
COc1ccc(N2CCN(C(c3cccs3)C(C)NC(=O)c3ccco3)CC2)cc1 (stereo unspecified)		28%
CC(=O)N1CCN(CC(O)COc2ccc(Br)cc2)CC1 (stereo unspecified)		15.8%
COc1ccc(CN2CCCC(C(=O)N3CCCC3)C2)cc1 (stereo unspecified)		7.37%
CCN(CC)CCCNCC(=O)Nc1ccc2c(c1)CCC2		17.8%
O=C(Oc1ccc2c(c1)OCO2)c1ccncc1		20%
COc1cc2c(cc1OC)C1(CCCC1)C(N)=C2C#N	57.3 µM (active)	
COc1ccc(/C=N\NC(=O)c2ccc(=O)[nH]n2)cc1O	26 µM (active)	
S=c1[nH]nc2sc3ccccc3n12	32.3 µM (active)	
N#C/C(=C/c1ccc(O)c(O)c1)C(=O)NCc1ccc(Cl)cc1	36.5 µM (active)	
Cc1cc(=O)c2c(O)c(O)ccc2o1	41.8 µM (active)	
Cc1ccc(-c2ccc(/C=C3\C(=O)ON=C3c3ccccc3)o2)c([N+](=O)[O-])c1		3.06%
COC(=O)c1[nH]c2ccccc2c1NC(=O)Oc1ccccc1	15.6 µM (active)	
O=C(O)CCCn1c(=S)[nH]c2c(sc3ccc([N+](=O)[O-])cc32)c1=O	30.5 µM (active)	
C/C=C/c1ccc(OCCCCN2CCN(CC)CC2)c(OC)c1		15.9%
Nc1nc(N)c2[nH]c(=S)[nH]c2n1		29.5%
C/C(=N\NC(=O)c1cccc(N/N=C(\C)c2cc(O)ccc2O)c1)c1cc(O)ccc1O	75.5 µM (active)	
COc1ccc(C2CC(c3ccc4ccccc4c3)=NN2C(=O)CNC2CCCCC2)cc1 (stereo unspecified)		8.63%
Oc1ccc(/C=N/NC(=S)NCc2ccco2)cc1	44.4 µM (active)	
CCN(CC)c1ccc(NC(=O)C2=CC=CN3CCS(=O)(=O)N=C23)cc1	74.2 µM (active)	
Oc1ccc(N2CCN(c3ccnc4cc(Cl)ccc34)CC2)cc1	53.3 µM (active)	
COc1ccccc1Nc1n[nH]c(=S)s1	46.8 µM (active)	

SMILES	IC50	inhibition
COc1ccc(NCCC#N)cc1	82.2 µM (active)	
CCC(C)n1c(=S)[nH]c2c(sc3ccc([N+](=O)[O-])cc32)c1=O (stereo unspecified)	58.8 µM (active)	
CCOc1cc(/C=N/NC(=O)CSc2cccc3cccnc23)ccc1O	36.7 µM (active)	
Cc1c(O)ccc(/C(Cc2ccc3ccccc3n2)=N\O)c1O	76.5 µM (active)	
O=c1oc(-c2ccc(O)c(O)c2)cc2cc(O)cc(O)c12	23 µM (active)	
CC(C)N=c1scc(-c2ccco2)n1/N=C/c1ccc(O)c(O)c1	63.8 µM (active)	
CCN1CCN(CC(=O)Nc2nc3ccc(OC)cc3s2)CC1		24.5%
Oc1ccc(N=Cc2cc(Br)c(N3CCOCC3)o2)cc1	64.7 µM (active)	
O=C(CCCCCNC(=O)c1ccccc1)N/N=C/c1ccc(O)cc1O	71 µM (active)	
Cc1[nH]nc(-c2ccc(O)c(C)c2O)c1-c1cnn(-c2ccccc2)c1	70.7 µM (active)	
Nc1ccc2nc(N)sc2c1	11 µM (active)	
Nc1ccc2c(c1)Cc1cc(N)c(Br)cc1-2	7.05 µM (active)	
Cc1cccc(Nc2c(-c3ccc(O)cc3)nc3ncccn23)c1	31.7 µM (active)	
O=C(Oc1ccc2c(c1)OCO2)c1ccc(Br)c(S(=O)(=O)N2CCOCC2)c1		5.16%
CN1CCN(Cc2coc3c(Cl)cc(Cl)cc3c2=O)CC1		23%
Cn1c(-c2ccccc2)cnc1NCc1ccc(-c2ccccc2)cc1		25.8%
COc1cccc(C(=O)N2CCN(C3CCN(Cc4ccccc4)CC3)CC2)c1OC		19.7%
COc1cc(/C=C/C(=O)OCC(=O)Nc2cccc(F)c2)ccc1O	41 µM (active)	
CCN(CC)c1ccc(NC(=O)c2ccc(Br)o2)cc1	29.2 µM (active)	
Cc1cccn2c(CNC3CCCc4ccccc43)c(C(=O)N3CCCCC3)nc12 (stereo unspecified)		-1.5%
COc1ccc(Br)cc1CNc1ccc(O)cc1	54 µM (active)	
CCCc1c(C)[nH]c2ccc(C(=O)O)cc2c1=S		4.17%

SMILES	IC50	inhibition
COc1cc(/C=N/NC(=S)Nc2cccc(C(=O)O)c2)ccc1O	46.3 µM (active)	
COc1ccc(/C=N/Nc2cc(C)nc3ccc(OC)cc23)c(OC)c1		8.35%
Nc1[nH]c2cc([N+](=O)[O-])ccc2c1-c1ccccn1	75.4 µM (active)	
COc1cccc(OC)c1C(=O)N1CCN(Cc2cccnc2)CC1		19.6%
COc1ccc(C(=O)CCNc2ccc3c(c2)OCCO3)cc1		14.2%
c1ccc(CCNCCCOc2cccc3ccccc23)cc1		17.6%
O=C1NN(c2ccc(Br)cc2)C(=O)/C1=C\c1ccc(O)cc1O		29.1%
CC(Oc1ccc(Cl)cc1Cl)C(=O)Nc1ccc(O)cc1 (stereo unspecified)	46.9 µM (active)	
C=CCc1cc(Cl)ccc1OCCNCCN1CCOCC1		22.5%
COc1cccc(Nc2nc(-c3ccc(O)cc3)cs2)c1	63.7 µM (active)	
CC[n+]1c(/C=C2\Sc3ccccc3N2C)ccc2cccc(C)c21		10%
C=CCc1cc(Cl)ccc1OCCn1ccnc1		-0.57%
Nc1ccc(N2CCN(c3ccccc3)CC2)c(F)c1	37.9 µM (active)	
Cc1cc(C)cc(NC(=O)C(NCCN2CCOCC2)c2ccccc2)c1 (stereo unspecified)		29.4%
CCN(CC)CCCNCC(=O)Nc1cc(C)on1		20.8%
COc1ccc(NC2CCCN(C(=O)CCN3Cc4ccccc4C3=O)C2)cc1 (stereo unspecified)	63 µM (active)	
Cn1cccc1CC(=O)N/N=C/C=C/c1ccco1		-26.5%
CN(C)CCNC(C(=O)Nc1cccc(C(F)(F)F)c1)c1ccccc1 (stereo unspecified)		27.1%
